Here are results for 40 sequences from the OligoGym collection.
Further: reference of the scale not given here.

The target in one assay is BRD2. Briefly: pooled miR-30 sensor sort-seq; sequence = guide strand. The settings on record: shRNA.
TAGGACAATATCATCAGTGGGC registered a sensor-assay potency score (higher = more potent) of 0.486.
TTTCTCATTCGCTTTCTTGGGG came in with a sensor-assay potency score (higher = more potent) of 0.425.
The sequence TAAAATCTTGCATACACTCTGA gave a sensor-assay potency score (higher = more potent) of -0.097.

In the next assay the target is BRMS1L. The assay is described as above. The conditions noted are these: shRNA.
In turn, TTCAAGAATATCAAGATCTTGT gave a sensor-assay potency score (higher = more potent) of 0.566.
For TTCTTCTTCTTTCACAGTCTTC, the sensor-assay potency score (higher = more potent) was -0.927.
Same read-out and setting: the value for TAACATATCAATGAGATCTATT was -0.518; that for TTCAGATCTAGCACTGTGCAGA was -0.0416; that for TTCTGAGCTATCTCCATCCTCG was -0.213.
Sequence TTGTAGTTTTGCATCCACCTGA showed a sensor-assay potency score (higher = more potent) of 0.526.
Still for that read-out and setting: the value for TGGACCTGAAACAACAACTGGC was -0.0627; that for TTCACAGTCTTCATCATCCATT was -0.228; that for TTCTTTACAGATTCTAAGCAGA was -0.334.
Still for that read-out and setting: in the case of TTCTTTATAAAGTTGATCTTTG it was -0.111; in that of TTTGGTAACACTAATAAGGTAA, -0.0586.
Regarding TATAGCAACAGCTTTTCGCTCT, the sensor-assay potency score (higher = more potent) was determined as 0.681.

In the next assay the target is BRP44L. The description is as above. The conditions noted are these: shRNA.
Turning to TTTTGAGCTACTCTTTATGGAA, the sensor-assay potency score (higher = more potent) is -0.685.
Same read-out and setting: in the case of TCGTGTTTGATAAGCCGCCCTC it was -0.468; in that of TTGCTTCGGACATAGTCCGCCG, -0.944.
TAACATTTTTAAACAGTGGGGA gave a sensor-assay potency score (higher = more potent) of 0.282.
Same read-out and setting: in the case of TAGTCCCGGAAATCCTTGCTTC it was -0.727; in that of TTAATTGCATATTTTGAGCTAC, -0.357.
For the sequence TTTTTCATTAAGTAAATTCTAA, the sensor-assay potency score (higher = more potent) is -0.748.
As to ATGAATGTCAAAGAATAGCAAC, the sensor-assay potency score (higher = more potent) is -1.23.
Still for that read-out and setting: the value for TACCTTGTAGGCAAATCTCATG was -1.15; that for TTTGATAAGCCGCCCTCCCTGG was -0.467.
Same read-out and setting: in the case of TTCGGACATAGTCCGCCGCTTT it was -1.36; in that of TCAAAGAATAGCAACAGAGGGC, -0.477.

The target of a further assay is BST2. The description is as above. The conditions noted are these: shRNA.
ATTAGGGCCATCACAGTGTGGT gave a sensor-assay potency score (higher = more potent) of -0.491.
As to TCTCACGCTTAAGACCTGGTTT, the sensor-assay potency score (higher = more potent) is -0.474.
The same measure, in the same setting: in the case of TTTAATGTAGTGATCTCTCCCT it was 0.397; in that of TTGATGGTGAAGATAATCAAGG, -1.58; in that of TTGTCCGCGATTCTCACGCTTA, -0.717.
As for TTCTCAGTCGCTCCACCTCTGC, the sensor-assay potency score (higher = more potent) is -1.51.
The sequence ATTCTCACGCTTAAGACCTGGT had a sensor-assay potency score (higher = more potent) of -0.0201.
On the same count and under the same terms, in the case of TTTGTCCTTGGGCCTTCTCTGC it was -1.64.
Same read-out and setting: in the case of TCGCTGTTGGCCTTGATGGTGA it was -1.17; in that of TTTCTCTTCTCAGTCGCTCCAC, 0.121; in that of TTCTCTTCTCAGTCGCTCCACC, -0.48.
TTCTTGTCCGCGATTCTCACGC: the sensor-assay potency score (higher = more potent) was -0.275.
The sequence TGGTTTTCTCTTCTCAGTCGCT registered a sensor-assay potency score (higher = more potent) of -0.752.
